# Assay outcomes as filed in PubChem BioAssay.
# The list is not random: actives were taken first. Their share in the collection is about 1.4%.
# ASM inhibitor = blocks human secretory acid sphingomyelinase; placental ASM, HMU-PC fluorogenic substrate, 60 min; hit rate 0.006% among 340,000; Potency, µM (series often up to 57.5 µM), inactives show at the top dose activity change, negative = inhibition, most hits filed as inhibitors; P17405; further: potency means the concentration at half of the fitted maximal effect
# Target sequence (P17405 47-631 limits assumed): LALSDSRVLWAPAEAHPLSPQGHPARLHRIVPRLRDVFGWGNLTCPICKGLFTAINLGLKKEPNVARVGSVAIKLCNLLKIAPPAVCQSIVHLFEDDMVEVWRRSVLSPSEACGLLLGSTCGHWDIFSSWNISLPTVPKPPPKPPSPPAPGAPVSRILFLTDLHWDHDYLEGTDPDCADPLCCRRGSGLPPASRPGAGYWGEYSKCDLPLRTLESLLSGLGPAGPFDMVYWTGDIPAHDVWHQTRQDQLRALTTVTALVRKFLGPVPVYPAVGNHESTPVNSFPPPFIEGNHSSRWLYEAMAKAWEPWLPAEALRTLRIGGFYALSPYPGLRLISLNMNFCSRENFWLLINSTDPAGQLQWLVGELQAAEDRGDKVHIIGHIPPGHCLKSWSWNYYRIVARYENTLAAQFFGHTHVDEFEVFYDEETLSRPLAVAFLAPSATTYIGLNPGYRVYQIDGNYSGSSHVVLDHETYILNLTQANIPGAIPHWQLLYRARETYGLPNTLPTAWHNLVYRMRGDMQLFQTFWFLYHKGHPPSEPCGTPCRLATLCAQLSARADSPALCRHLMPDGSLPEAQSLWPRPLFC
#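 Human placenta-derived ASM preincubated with compound 10 min at room temperature, then reacted with 9 uM (final) fluorogenic HMU-PC substrate for 60 min at 37 C. Stop solution raises pH to 10; fluorescence read at Ex 386/Em 447 nm.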
# 12-LOX inh = ALOX12 (human) lipoxygenase inhibition | P18054 | purified 12hLO, xylenol orange hydroperoxide absorbance | Potency, µM (series often up to 108 µM), without a hit: at the highest dose activity change, negative = inhibition, most hits filed as inhibitors | hit rate 1.1% among 580,000; further: potency means the concentration at half of the fitted maximal effect; on the % scale 0 is the no-effect control and ±100 the full control effect
#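 Hydroperoxide product was detected by ferrous iron/xylenol orange as the 573 to 405 nm absorbance ratio. Arachidonic acid at 40 uM (final) was turned over for 30 min at room temperature by 150 nM human 12hLO, pH 7.0 Hepes buffer, after 15 min compound preincubation.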
# TSG101-PTAP inh = blocks PTAP/TSG101 interaction to inhibit HIV-1 budding; Q99816; Fluorescence polarization, FITC-PTAP peptide / Tsg101 binding; Potency, µM (doses to about 115 µM), without a hit: top-dose activity change, negative = inhibition, most hits filed as inhibitors; 340,000 tested, under 10 active; AID 493005; active means well fitted inhibition curve with a large enough effect in the main read-out, with a control signal flat, not every such curve was filed as active; inconclusive means small, poorly fitted or top-dose-only effect, or effect the other way, or a change in a side signal; inactive means no such curve, though single readings can be large or run the other way; further: potency means the concentration at half of the fitted maximal effect; % of control where 0% means no effect
#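 Fluorescence anisotropy tracks displacement of a FITC-tagged PTAP peptide (50 nM) from the Tsg101 binding domain (10 uM), following a 20 min room-temperature incubation at pH 7.5.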
# pAkt inh = inhibitors of Akt phosphorylation | Neuro2A IGF-stimulated pAkt S473 HTRF, 20 min; active compounds read low | activity change, % for hits at 50 µM | hit rate 0.32% among 360,000 | AID 651550; in the data active means activity change below about -80%; inconclusive means mostly about -51% to -80%; further: on the % scale 0 is the no-effect control and ±100 the full control effect
#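 Neuro2A cells in DMEM with 0.5% FBS, overnight at 37 deg C, given compound at single 50 µM final, then IGF (6 nM final) for 20 min at 37 deg C. Lysed; phospho-Akt Ser473 by HTRF after 24 h, 665/615 ratio.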
# Vif-A3F inh = inhibitors of Vif-A3F interaction; AID 602313; HeLa A3F-eYFP + Vif (tagged APOBEC3F with the HIV-1 protein that degrades it), YFP fluorescence increase; Potency, µM (titrated, usually from 46.1 µM), without a hit: at the top dose activity, negative = active; hit rate 0.2% among 390,000; further: potency means the concentration at half of the fitted maximal effect; % of control where 0% means no effect; nearly all actives have a fitted effect of over 65% in size
#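 HeLa cells stably expressing Vif plus C-terminally eYFP-tagged A3F were seeded, incubated overnight at 37 deg C, dosed with compound, incubated overnight again at 37 deg C. Yellow fluorescence (Ex 488/Em 500-530) reported blocked Vif-mediated A3F-eYFP degradation.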
# Vif-APOBEC3G blk = Vif-A3G binding inhibition; HeLa A3G-eYFP + Vif (tagged APOBEC3G with the HIV-1 protein that degrades it), YFP fluorescence, overnight; Potency, µM (titrated, usually from 46.1 µM), for the others: at the top dose activity, negative = active, usual class: inhibitors; hit rate 0.076% among 410,000; further: potency means the concentration at half of the fitted maximal effect; on the % scale 0 is the no-effect control and ±100 the full control effect; nearly all actives have a fitted effect of over 60% in size
#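 Read-out is eYFP fluorescence (Ex 488/Em 500-530) from Vif-expressing HeLa A3G-eYFP cells; more signal means A3G escaped Vif-mediated degradation. Cells plated overnight, compound pinned in, incubated overnight at 37 deg C.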
# Starred values were filed as active, the others as inactive; i = inactive; ? = inconclusive; · = no result given; ! = not confirmed by another sample. Unless noted, the call rests on the fitted dose curve; in most records, active means well fitted curve in the direction sought with a large enough effect; inconclusive means small, poorly fitted or top-dose-only effect, or another doubt; inactive means no such curve, though single readings can be large; an effect the other way counts as inactive or inconclusive.
SMILES,ASM inhibitor,12-LOX inh,TSG101-PTAP inh,pAkt inh,Vif-A3F inh,Vif-APOBEC3G blk
CCN1CCN(CCOc2ccc3c(=O)c(-c4ccc(Cl)cc4)coc3c2)CC1,·,17.8µM*,·,·,·,·
CC1(C)CC(=O)C2=C(C1)Nc1ccccc1NC2c1cccc(F)c1 (stereo unspecified),-0.9%,11.2µM*,0.5%,i,-9.8%,3.5%
CN(C)c1ccc(/C=C/c2ccnc3ccc(-c4ccccc4)cc23)cc1,·,·,·,·,·,7.08µM*
CCn1c(SCc2ccc(C)cc2)nnc1C1CCN(S(=O)(=O)c2ccc(OC)cc2)CC1,-2.3%,0.0%,0.0%,-129.8%*,1.5%,0.6%
Cc1cc(NC(=O)c2ccc([N+](=O)[O-])o2)cc(-c2nc3ccccc3o2)c1O,·,-2.8%,·,·,·,·
CC1CCCCN1C(C)CNC(=S)NCc1ccc(F)cc1 (stereo unspecified),·,50.5%,·,·,·,·
CCN(CC)C(=O)c1ccc(/C=C/c2c[nH]c3ccccc23)[n+](C)c1,-25.5%,?,?,i,12.6µM*,?
Cc1cc(N2CCN(S(=O)(=O)c3ccc(Cl)c(Cl)c3)CC2)nc(C(C)C)n1,·,-53.8%,·,·,·,·
CC1(C(=O)NS(=O)(=O)c2cccc(F)c2)CCN1C(=O)c1ccccc1CCc1ccccc1 (stereo unspecified),·,7.08µM*,·,i,·,-2.7%
O=C1ON=C(c2ccccc2)/C1=C/c1ccco1,-17.0%,7.94µM*,-7.4%,i,-11.6%,-2.1%
COc1ccc(/C=C2\SC(=S)N(CC(=O)OCC(=O)Nc3cc(Cl)cc(Cl)c3)C2=O)cc1,-25.7%,39.8µM*,7.9%,i,0.3%,-0.8%
NS(=O)(=O)c1ccc(N2N=C(c3ccccc3)CC2c2ccccc2Br)cc1 (stereo unspecified),i,-9.9%,0.9%,i,7.1%,-3.2%
COc1ccc(CCC(=O)N2CCC3(CC2)NC(=O)N(c2cccc(F)c2)N3)cc1,·,5.01µM*,·,·,·,·
Cc1ccc(C)c(C(=O)c2sc(Nc3cccc(F)c3)nc2N)c1,·,-16.1%,·,·,·,·
Nc1ccnc2ccccc12,·,72.3%,·,·,·,·
O=C(c1ccc(Cn2cc(Cl)cn2)o1)N1CCN(Cc2ccc3c(c2)OCO3)CC1,2.5%,·,-0.5%,-110.6%*,-3.7%,-2.4%
COc1cc(/C=C2/C(=N)N3C(c4ccccc4)=CSC3=NC2=O)ccc1OCC(=O)O,2.51µM*,-28.0%,-7.8%,i,0.8%,-5.1%
O=C(CN1C(=O)c2ccccc2S1(=O)=O)c1ccc(Cl)cc1Cl,-0.4%,8.91µM*!,-0.2%,i,8.9%,0.3%
CCCN1CCC(NC(=O)CC23CC4CC(CC(C4)C2)C3)CC1,·,-1.9%,·,·,·,·
O=C1C(c2ccccc2)=S=C2C=Cc3ccccc3N12,·,22.4µM*,·,·,·,·
Cc1ccc(C(CNC(=O)c2cc3ccccc3oc2=O)N2CCCC2)o1 (stereo unspecified),·,1.6%,·,·,·,·
O=C(O)C/C(=C/c1ccc(Br)cc1)c1nc2ccccc2s1,·,31.6µM*,·,·,·,·
CCN1C(=O)[C@H]2[C@@H](c3ccc(OC)cc3)N[C@]3(CCCN(Cc4cccn4C)C3=O)[C@H]2C1=O,·,?,·,i,2.2%,1.9%
CC(=O)Nc1ccc(S(=O)(=O)N[C@H]2CO[C@H]3[C@@H]2OC[C@@H]3Nc2nccc(-c3cccs3)n2)cc1,·,25.1%,·,·,·,·
Cc1cc(C)nc(N/C(=N\S(=O)(=O)Cc2ccccc2)Nc2cccc(Cl)c2C)n1,-1.0%,0.0%,0.6%,-118.2%*,0.5%,-9.1%
Cc1ccccc1NC(=O)c1sc2c(c1C)C(c1ccsc1)CC(=O)N2 (stereo unspecified),·,-28.4%,·,·,·,·
